# Pf growth 48h: P. falciparum growth inhibition at 48 hours (one generation); P. falciparum luciferase growth in erythrocytes, 48 h; Potency, µM (top dose mostly 28.7 µM), for the others: at the highest dose activity change, negative = inhibition, most hits filed as inhibitors; 5.9% of 310,000 active; AID 504832; note: potency is the fitted concentration of half-maximal effect; % is set by controls: 0 for no effect and ±100 for the full control effect
#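 Luciferase-expressing P. falciparum in infected erythrocytes (2% hematocrit, 0.1% parasitemia final) in RPMI 1640/0.5% Albumax were exposed to compound for 48 hours at 37 C, 5% CO2; growth read as luminescence.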
# HCMV inh: human cytomegalovirus inhibition | 4.5% of 410,000 active | AID 1259415 | HFF cells, HCMV-luciferase reporter, 72 h; stronger effect = lower value | activity change, negative = inhibition, % at 57.5 µM; in the data active = activity change below about -60%; inconclusive = no clear call, values can overlap the other calls; inactive = above about -39%; note: % is set by controls: 0 for no effect and ±100 for the full control effect
#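 Two compound doses tested in HFFs infected with HCMV-luciferase, MOI 1 PFU/cell, 72 h at 37C. Lysate luminescence read with OneGlo; data normalized against buffer-only and 10uM Salinomycin inhibitor controls.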
# SARS PLP yeast: SARS-CoV PLP inhibition in yeast | 0.19% of 330,000 active | Potency, µM (series often up to 32.9 µM), without a hit: at the top dose activity, positive = growth rescue, hits mostly activators | S. cerevisiae expressing SARS-CoV PLpro, growth rescue; calls by dose curve; note: potency is the fitted concentration of half-maximal effect; 0% is about no effect; nearly all actives have a fitted effect of over 55% in size
# Pf growth 96h: inhibits malaria parasite growth, 96 h. P. falciparum luciferase reporter growth, 96 h. Potency, µM (titrated, usually from 28.7 µM), for inactives: at the top dose activity change, negative = inhibition, hits mostly inhibitors. 6.9% of 320,000 active; note: potency is the fitted concentration of half-maximal effect; % is set by controls: 0 for no effect and ±100 for the full control effect
#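 Two parasite generations (96 h, 37 C, 5% CO2) of compound exposure in infected erythrocytes (0.05% parasitemia, 2% hematocrit). Luciferase-reporter P. falciparum; decreased luminescence indicates inhibited growth, aimed at apicoplast-acting delayed death.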
# HCV inh: HCV inhibition. 3.4% of 340,000 active. Potency, µM (series often up to 41.8 µM), without a hit: top-dose activity change, negative = inhibition, hits mostly inhibitors. Huh7.5.1 HCVcc-Cre infection, luciferase reporter, 44 h; note: potency is the fitted concentration of half-maximal effect; % is set by controls: 0 for no effect and ±100 for the full control effect
#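 HCVcc-Cre virus at an moi near 0.5 was added right after compound to cells cultured 4 h from seeding (1,000 cells/well). Luciferase activity was determined 44 h later, 15 min after substrate addition at RT.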
# Sm TGR inh: S. mansoni TGR enzyme inhibition | 3% of 360,000 active | Potency, µM (titrated, usually from 114 µM), without a hit: at the top dose activity change, negative = inhibition, actives largely listed as inhibitors | Q962Y6 | purified TGR, DTNB reduction, TNB absorbance 405 nm | AID 485364; note: potency is the fitted concentration of half-maximal effect; % is set by controls: 0 for no effect and ±100 for the full control effect; nearly all actives have a fitted effect of over 60% in size
#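 Kinetic colorimetric format: TGR-catalysed, NADPH-driven DTNB reduction monitored via TNB absorbance. Enzyme dispensed at 20 nM; compound exposure 15 min at room temperature before reaction start.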
# * = called active by the depositor; ? = inconclusive; . = not tested or not shown; [ ] = another dose, or the depositor's remark. Shown are actives, neighbours in structure and some others; about 15% of the full set was active somewhere. Unless noted, calls come from the whole dose curve; as a rule, active = well fitted curve in the direction sought with a large enough effect; inconclusive = small, poorly fitted or top-dose-only effect, or another doubt; inactive = no such curve, though single readings can be large; an effect the other way counts as inactive or inconclusive.
SMILES,Pf growth 48h,HCMV inh,SARS PLP yeast,Pf growth 96h,HCV inh,Sm TGR inh
CCOc1cccc2sc(=NC(=O)c3ccco3)n(CC(=O)OC)c12,?,0,1%,-28%,11µM*,-17%
COc1ccc(C)cc1NC(=O)c1c2c(nc3ccccc13)C(=O)N(C1CCCCC1)C2,.,-32,.,.,.,1%
COc1ccccc1CCn1cnc(-c2ccc(OC)c(OC)c2)c1C(C)C,.,-109*,.,.,.,.
CN(C)S(=O)(=O)c1ccc(NC(=O)c2cc(-c3cccs3)nc3ccccc23)cc1,?,2,19%,?,?,2%
COc1ccc(-c2nsc3c(N4CCCCC4)ncnc23)cc1,185%,-83*,1%,?,-16%,0%
Cc1cc(S(=O)(=O)N(Cc2ccccc2Cl)c2ccc3c(c2)CCC3)ccc1-n1cnnn1,12µM*,9,-9%,87%,-10%,-5%
O=C(N[C@H](C(=O)N1CCC[C@H]1C(=O)NCCc1ccccc1Cl)c1ccccc1)c1ccco1,.,-22,.,.,.,.
COc1ccc(CCNC(=O)c2ccc3c(c2)N(Cc2ccccc2C)C(=O)c2ccccc2S3)cc1OC,.,-79*,.,.,.,4%
Cc1cccc(CN2CCN(C3CN(CCc4ccccc4)S(=O)(=O)C3)CC2)c1 (centres undefined),.,-63*,.,.,.,.
O=c1cc(CSc2ccc(Cl)cc2)[nH]c2[nH]n(-c3ccccc3)c(=O)c12,4%,-14,6%,15%,-10%,45µM*
CN1CCN(C(CNC(=O)c2ccc(Br)o2)c2ccc(F)cc2)CC1 (centres undefined),11%,-15,2%,0%,-13%[8.37 µM],-4%
Cc1noc(N)c1C1(O)C(=O)Nc2c(Cl)cc(Cl)cc21 (centres undefined),1%,0,-2%,-3%,7%,9%
CNC(=O)[C@H](Cc1c[nH]c2ccccc12)NC(=O)[C@@H](CC(=O)NO)CC(C)C,3.8µM*,.,.,11%,.,.
CC(C)c1nc(Cl)c(C#N)c2c1CSC(C)(C)C2,-7%,-14,20%,16%,?,-2%
COc1ccc(NC(=O)CC2C(=O)N(c3ccc(C)cc3)C(=O)N2C2CCCC2)cc1 (centres undefined),.,0,.,.,.,4%
Cc1ccccc1C(=O)N1CCN(S(=O)(=O)c2ccccc2)CC1,-1%,36,-3%,13µM*,30%,-7%
CCOc1ccc(-c2cc(C(=O)NCCc3ccc(OC)c(OC)c3)c3c(-c4ccc(F)cc4)[nH]nc3n2)cc1,.,-92*,.,.,.,-4%
COc1ccc(C(CNC(=O)c2cccc(N(C)C)c2)N2CCCC2)cc1 (centres undefined),10µM*,87,3%,?,-7%,1%
COc1cc(OC)cc(C(=O)N[C@H](C(=O)Nc2nc(-c3ccc(OC)c(OC)c3)cs2)C(C)C)c1,13µM*,-20,0%,10µM*,?,-6%
Cn1c(-c2nonc2N)nc2ccccc21,25%,-11,10%,10µM*,-1%,9%
CC(=O)c1cc2c(cc1NS(=O)(=O)c1ccccc1)OCO2,.,51,-1%,13%,-10%,-17%
CCOCCCNC(=O)c1cc2c(s1)-c1ccccc1SC2,2.6µM*,31,-5%,5.2µM*,-7%,-18%
Cc1ccc(S(=O)(=O)CCC(=O)OC2CC(C)OC2=O)cc1 (centres undefined),.,-1,-6%,.,0%,.
O=C(CN1C(=O)NC2(CCCC2)C1=O)OCc1c(F)cccc1Cl,16%,1,3%,34%,7%,4%
COCCNC(=S)N/N=C(\C)c1ccccc1O,2.9µM*,-11,9%,?,?,-5%
CCn1cc(CN2CCC(C(=O)Nc3ccc(Oc4ccccc4)nc3)CC2)cn1,-9%,-1,1%,-29%,?,3%
O=C1NC(Cc2ccccc2)c2nc3ccc(Br)cc3c(=O)n2-c2cc(Cl)ccc21 (centres undefined),.,-8,-4%,.,23%,.
CN(C)C(CNC(=O)c1cccc(C(F)(F)F)c1)c1ccco1 (centres undefined),-1%,4,-1%,49%,-8%,-2%
